For assay [1], the system named is MDA-MB-231. Kind of assay: cell viability relative to vehicle unstimulated control (fraction); higher = more viable cells. The note with it: pre-treatment time: 18 h then 24 h IFNg/TNF.
For assay [2], the system named is MDA-MB-231. Kind of assay: kynurenine production, fold change vs DMSO IFNg/TNF control; higher = more kynurenine produced (less inhibition). The note with it: pre-treatment time: 18 h then 24 h IFNg/TNF. The procedure, abridged: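 In 96-well plates, MDA-MB-231 cells (7 × 10^4/well) were given 24 h to settle, pre-treated for 18 h with each natural product in 0.1% DMSO, and stimulated for 24 h with IFNγ (1 U/ml) and TNF (6.25 ng/ml) at 37°C. Supernatants were processed with trichloroacetic acid and p-dimethylaminobenzaldehyde and read at 492 nm against 0–100 μM standards. In the first screening round, kynurenine production, as fold change over same-plate cytokine-stimulated vehicle wells, was averaged over duplicate plates.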

This passage reports cell viability and kynurenine production results from the supplement of paper PMC13094657.

Structures are written as SMILES. ± gives the standard deviation of the averaged measurements.
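Throughout, for cell viability relative to vehicle unstimulated control: viability of the cells left after supernatant collection, read with Deep Blue dye added for 4 h, as absorbance at 570 nm minus 600 nm.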

With `CC(C)c1ccc2c(c1)CC[C@H]1[C@](C)(C(=O)O)CCC[C@]21C` [Dehydroabietic acid] (compound dose: 10 uM), the cell viability with MDA-MB-231 [1] was 1.008 ± 0.0086. Further, the kynurenine production in the assay on MDA-MB-231 [2] stood at 0.713 ± 0.23.

Consider `CC1(C)CC[C@]2(C(=O)O[C@@H]3O[C@H](CO)[C@@H](O)[C@H](O)[C@H]3O)CC[C@]3(C)C(=CC[C@@H]4[C@@]5(C)CC[C@H](O[C@@H]6O[C@H](CO)[C@@H](O)[C@H](O[C@@H]7O[C@H](CO)[C@@H](O)[C@H](O)[C@H]7O)[C@H]6O[C@@H]6O[C@H](CO)[C@@H](O)[C@H](O)[C@H]6O)[C@@](C)(CO)[C@@H]5CC[C@]43C)[C@@H]2C1` [Araloside VII] (compound dose: 10 uM), for which the cell viability in the assay on MDA-MB-231 [1] stood at 0.941 ± 0.026. In addition, the kynurenine production in the assay with MDA-MB-231 [2] amounted to 0.825 ± 0.13.

On to `COc1ccc2cc1Oc1ccc(cc1)C[C@H]1c3cc(c(OC)cc3CCN1C)Oc1c(OC)c(OC)cc3c1[C@H](C2)N(C)CC3` [Tetrandrine] (compound dose: 10 uM), for which the cell viability with MDA-MB-231 [1] stood at 1.047 ± 0.0084. Also, the kynurenine production in the assay on MDA-MB-231 [2] turned out to be 1.11 ± 0.024.

For the molecule `C/C=C(/C)C(=O)O[C@H]1[C@H](OC(C)=O)[C@]2(CO)[C@H](O)C[C@]3(C)C(=CC[C@@H]4[C@@]5(C)CC[C@H](O[C@@H]6O[C@H](C(=O)O)[C@@H](O[C@@H]7O[C@H](CO)[C@@H](O)[C@H](O)[C@H]7O)[C@H](O)[C@H]6O[C@@H]6O[C@H](CO)[C@@H](O)[C@H](O)[C@H]6O)[C@](C)(CO)[C@@H]5CC[C@]43C)[C@@H]2CC1(C)C` [Escin IB] (compound dose: 10 uM), the cell viability in the assay with MDA-MB-231 [1] is 0.915 ± 0.022. Also, in the assay on MDA-MB-231 [2], the kynurenine production was 0.801 ± 0.012.

Regarding `COC(=O)C1=CO[C@@H](O[C@@H]2O[C@H](CO[C@@H]3O[C@H](CO)[C@@H](O)[C@H](O)[C@H]3O)[C@@H](O)[C@H](O)[C@H]2O)[C@@H]2C(CO)=CC[C@H]12` [Genipin 1-β-D-gentiobioside] (compound dose: 10 uM), the cell viability in the assay on MDA-MB-231 [1] came to 0.849 ± 0.014. Also, the kynurenine production with MDA-MB-231 [2] is 0.718 ± 0.24.

Turning to `COC(=O)C1=CC[C@@]23CC[C@@H]([C@@](C)(/C=C/C=C(\C)C(=O)O)OC2=O)[C@@]3(OC(C)=O)CC1` [Pseudolaric Acid B] (compound dose: 10 uM), in the assay on MDA-MB-231 [1], the cell viability stood at 0.898 ± 0.035. In addition, the kynurenine production with MDA-MB-231 [2] turned out to be 0.62 ± 0.24.

Regarding `COc1cc(C(C)=O)cc(OC)c1O` [Acetosyringone] (compound dose: 10 uM), the cell viability with MDA-MB-231 [1] turned out to be 1.05 ± 0.032. For the same molecule, in the assay with MDA-MB-231 [2], the kynurenine production came to 0.885 ± 0.087.

With `C=C1C[C@@]23CC[C@H]4[C@@](C)(CCC[C@@]4(C)C(=O)O)[C@@H]2CC[C@@H]1C3` [Kaurenoic acid] (compound dose: 10 uM), in the assay with MDA-MB-231 [1], the cell viability stood at 1.006 ± 0.0069. Further, the kynurenine production in the assay with MDA-MB-231 [2] is 0.878 ± 0.12.

`Cc1ccc(C(C)C)cc1O` [Carvacrol] (compound dose: 10 uM): the cell viability in the assay with MDA-MB-231 [1] was determined as 1.06 ± 0.036. In the assay with MDA-MB-231 [2], the kynurenine production turned out to be 0.855 ± 0.035.

On to `C=C1C(=O)O[C@@H]2/C=C(\C)C[C@@H]3C=C(C[C@H](OC(=O)/C(C)=C\C)[C@@H]12)C(=O)O3` [Scabertopin] (compound dose: 10 uM), for which the cell viability in the assay with MDA-MB-231 [1] worked out at 0.873 ± 0.022. In addition, the kynurenine production in the assay with MDA-MB-231 [2] turned out to be 0.182 ± 0.087.

For the molecule `CC1(C)CC[C@]2(C(=O)O)CC[C@]3(C)C(=CC[C@@H]4[C@@]5(C)CC[C@H](O)[C@@](C)(CO)[C@@H]5CC[C@]43C)[C@@H]2C1` [Hederagenin] (compound dose: 10 uM), the cell viability in the assay on MDA-MB-231 [1] stood at 1.06 ± 0.2. In addition, the kynurenine production in the assay with MDA-MB-231 [2] is 1.07 ± 0.014.

On to `CC(C)C12CCC(C)(CC1)O2` [1,4-Cineole] (compound dose: 10 uM), for which, in the assay with MDA-MB-231 [1], the cell viability amounted to 0.907 ± 0.026. Besides, in the assay on MDA-MB-231 [2], the kynurenine production was found to be 0.863 ± 0.11.

For `C[C@@H]1C(=O)O[C@H]2C[C@@]34O[C@@H]5OC(=O)[C@H](O)[C@@]56[C@H](C(C)(C)C)[C@H](O)C(OC3=O)[C@]64[C@]21O` (stereo partly specified) [Ginkgolide J] (compound dose: 10 uM), in the assay with MDA-MB-231 [1], the cell viability is 0.962 ± 0.014. Moreover, in the assay on MDA-MB-231 [2], the kynurenine production was 0.875 ± 0.023.

Take `C=C1[C@@H]2CC[C@@H]3[C@](C2)(C(=O)[C@@H](O)[C@@H]2C(C)(C)[C@H]4CC(=O)[C@@]32CO4)[C@@H]1OC(C)=O` [Maoecrystal A] (compound dose: 10 uM): in the assay on MDA-MB-231 [1], the cell viability was 0.9322 ± 0.0011. Moreover, the kynurenine production in the assay on MDA-MB-231 [2] came out at 0.8659 ± 0.0031.

Turning to `CC(=O)O[C@H]1CC(=O)OC(C)(C)[C@@H]2CC(=O)[C@]3(C)[C@H](CC[C@@]4(C)[C@@H](c5ccoc5)OC(=O)[C@H]5O[C@]543)[C@@]12C` [Nomilin] (compound dose: 10 uM), the cell viability in the assay with MDA-MB-231 [1] amounted to 1.03 ± 0.023. In addition, in the assay with MDA-MB-231 [2], the kynurenine production turned out to be 0.942 ± 0.087.

For `C/C1=C\CC/C(C)=C/C2C(CC/C(C)=C/CC1)C2(C)C` (stereo unspecified) [Casbene] (compound dose: 10 uM), the cell viability with MDA-MB-231 [1] was determined as 1.11 ± 0.042. The kynurenine production in the assay with MDA-MB-231 [2] is 0.871 ± 0.056.

On to `C[C@@H]1O[C@@H](O[C@H]2[C@H](O)[C@@H](O)[C@H](OC[C@H]3O[C@@H](OC(=O)[C@]45CCC(C)(C)C[C@H]4C4=CC[C@@H]6[C@@]7(C)CC[C@H](O[C@@H]8OC[C@H](O)[C@H](O)[C@H]8O)[C@@](C)(CO)[C@@H]7CC[C@@]6(C)[C@]4(C)CC5)[C@H](O)[C@@H](O)[C@@H]3O)O[C@@H]2CO)[C@H](O)[C@H](O)[C@H]1O` [Cauloside D] (compound dose: 10 uM), for which the cell viability in the assay on MDA-MB-231 [1] was found to be 0.997 ± 0.083. The kynurenine production with MDA-MB-231 [2] was found to be 1.23 ± 0.19.

With `C[C@H]1O[C@@H](O[C@H]2[C@@H](O)C[C@H](O[C@H]3[C@@H](O)C[C@H](O[C@H]4CC[C@@]5(C)[C@H](CC[C@@H]6[C@@H]5CC[C@]5(C)[C@@H](C7=CC(=O)OC7)CC[C@]65O)C4)O[C@@H]3C)O[C@@H]2C)C[C@H](O)[C@@H]1O` [Digitoxin] (compound dose: 10 uM), the cell viability with MDA-MB-231 [1] worked out at 0.997 ± 0.019. Further, the kynurenine production with MDA-MB-231 [2] stood at 0.967 ± 0.023.
